# Compound activity deposited in PubChem by several laboratories.
# A selection: hits, their analogues and other compounds. The true share with any hit is near 6.7%.
# BoNT A protease: BoNT/A light chain protease inhibitors, primary screen, biochemical, flow cytometry, MLPCN library | multiplex microsphere protease substrate cleavage | 360,000 tested, 0.17% active | inhibition, % at 10 µM | AID 588499, 2011 | Botulinum neurotoxin type A light chain protease (Clostridium botulinum A str. ATCC 3502); note: plate controls were buffer without enzyme for full effect and enzyme alone for no effect
# Autofluor counter: counter-screen for toxin protease inhibitors: compound fluorescence; AID 624483; fluorescence intensity (test concentration not listed); 360,000 tested, 3.1% active; compound autofluorescence counterscreen, microsphere flow cytometry; active compounds read high; in the data active = fluorescence intensity above about 16000; inconclusive = no clear call, values can overlap the other calls
# Anthrax LF inh2: Bacillus anthracis LF protease inhibitors, primary screen, biochemical, multiplex microsphere, MLPCN library; Lethal factor (Bacillus anthracis), P15917; multiplex microsphere protease cleavage assay; 360,000 tested, 0.12% active; AID 588501, 2011; inhibition, % at 10 µM; note: plate controls were buffer without enzyme for full effect and enzyme alone for no effect
# GDH-TPI counter: GDH-TPI coupling enzyme inhibitors, primary screen, artefact control for M. tuberculosis FBA inhibitor project, biochemical, absorbance, full deck | 360,000 tested, 1.2% active | inhibition, % at 4.8 µM | GDH-TPI coupled enzyme counterscreen, NADH absorbance; in the data active = inhibition above about 30%;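 note: 0% = DMSO wells and 100% = wells lacking the enzyme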
# Mtb FBA inh: Mtb FBA enzyme inhibitors, primary screen, biochemical, fluorescence, strain H37Rv; Fructose-bisphosphate aldolase (Mycobacterium tuberculosis (strain ATCC 25618 / H37Rv)), …; purified M. tuberculosis FBA, fluorescence read-out; inhibition, % at 1 µM; 360,000 tested, 2.3% active; AID 588726, 2011; in the data active = inhibition above about 27%;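 note: 0% = vehicle and 100% = reference inhibitor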
# Target sequence (P9WQA3 whole entry, looked up): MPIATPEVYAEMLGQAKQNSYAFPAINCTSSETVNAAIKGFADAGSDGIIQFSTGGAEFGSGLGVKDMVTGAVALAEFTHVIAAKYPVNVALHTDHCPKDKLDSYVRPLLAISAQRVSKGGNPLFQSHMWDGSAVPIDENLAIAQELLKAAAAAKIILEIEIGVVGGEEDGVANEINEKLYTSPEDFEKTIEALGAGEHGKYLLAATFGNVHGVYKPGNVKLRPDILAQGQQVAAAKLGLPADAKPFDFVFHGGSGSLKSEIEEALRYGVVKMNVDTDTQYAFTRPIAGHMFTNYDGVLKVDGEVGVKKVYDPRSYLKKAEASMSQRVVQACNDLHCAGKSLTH
# BoNT-F LC inh: BoNT/F light chain protease inhibitors, primary screen, biochemical, flow cytometry, MLPCN library; Botulinum neurotoxin type F light chain protease (Clostridium botulinum); inhibition, % at 10 µM; Multiplex microsphere protease cleavage assay; 360,000 tested, 0.22% active; AID 588497, 2011; in the data active = inhibition above about 35%, passing the limit was not always enough; inconclusive = no clear call, values can overlap the other calls; note: plate controls were buffer without enzyme for full effect and enzyme alone for no effect
# BoNTA LC inh 1: BoNT/A light chain protease inhibitors, confirmation, biochemical, flow cytometry, cherry pick 1. shares compounds with BoNT-F LC inh. multiplex microsphere protease assay. inhibition, % at 10 µM. 720 tested, 3% active; in the data active = inhibition above about 32%
# BoNTF LC inh 1: BoNT/F light chain protease inhibitors, confirmation, biochemical, flow cytometry, cherry pick 1; multiplex microsphere protease cleavage assay; shares compounds with BoNT-F LC inh; inhibition, % at 10 µM; 720 tested, under 10 active; AID 602140, 2011; call rule not given here
# LF protease CP1: Bacillus anthracis LF protease inhibitors, confirmation, biochemical, multiplex microsphere, cherry pick 1. shares compounds with BoNT-F LC inh. multiplex microsphere protease cleavage assay. inhibition, % at 10 µM. 720 tested, under 10 active. AID 602142, 2011; call rule not given here
# An asterisk follows results filed as active; ? = inconclusive; / = no result given; + = active, no number. Cut-off read from the data, not from the text of the source, unless noted: active = inhibition above about 30%; inconclusive = no clear call, values can overlap the other calls; inactive = below that.
SMILES,BoNT A protease,Autofluor counter,Anthrax LF inh2,GDH-TPI counter,Mtb FBA inh,BoNT-F LC inh,BoNTA LC inh 1,BoNTF LC inh 1,LF protease CP1
S=C(NCCc1ccccc1)N/N=C/c1ccc(Cl)cc1,-0.5,6392,-2.5,2.2,-1.5,-6.6,/,/,/
CCCC(CCC)c1nc2ccncc2[nH]1,3.2,2311,0.2,8.7,-1.6,40.8*,2.4,1.5,1.6
CC(C(=O)NCc1ccccc1Cl)n1cc([N+](=O)[O-])cn1 (stereo unspecified),-1.0,3781,-15.1,0.8,1.9,37.7*,0.5,-3.7,-0.7
O=C(Nc1ccc(F)cc1)N1CCCCCC1,1.5,5338,2.5,7.4,-0.3,6.2,/,/,/
CCOC(=O)C1=CCN(S(=O)(=O)c2ccccc2Br)C1c1ccc(Br)cc1 (stereo unspecified),0.7,6005,-1.6,/,-1.2,-1.6,/,/,/
Cc1ccc(C2CC(c3ccc(NS(C)(=O)=O)cc3)=NN2C(=O)c2ccco2)cc1 (stereo unspecified),3.3,2791,1.5,28.8,2.2,36.1*,0.7,-3.9,0.3
CN(C(=O)/C(N=Nc1cccc(C(F)(F)F)c1)=C(\O)C(F)(F)F)c1ccccc1,-1.0,16687*,-1.0,23.3,-2.6,-1.4,/,/,/
CCCn1c(SCC(=O)Nc2cccc(C)n2)nc2c1c(=O)n(C)c(=O)n2C,0.0,4659,-9.1,3.1,3.5,-2.1,/,/,/
Cc1nc2cc(F)ccc2n1C1CCN(Cc2nnnn2CCc2ccccc2)CC1,1.0,4226,-1.5,-1.2,1.6,42.1*,0.2,1.1,1.2
CCn1c(CNC(=O)c2cccs2)nnc1SCC(=O)Nc1cc(Cl)ccc1C,?,21203*,-1.7,0.7,-0.1,9.7,/,/,/
CNC(=O)c1ccc(NC(=O)C2CCN(c3ncnc4sc(C)c(C)c34)CC2)cc1,-0.3,6085,-2.5,-5.2,3.4,5.9,/,/,/
CC(C)(C)C(=O)Cn1ncc(Cl)c(Cl)c1=O,0.4,2071,-1.1,6.5,6.5,-5.1,/,/,/
O=C1CN(C(=O)c2ccc(Cl)c([N+](=O)[O-])c2)c2ccccc2N1,0.6,3053,32.1*,-1.5,4.7,5.9,0.2,0.3,0.6
Fc1ccc(-c2ncc3ccccn23)cc1,35.6*,4490,14.7,9.8,-1.1,-0.9,1.6,0.1,-0.5
CCCC(C(=O)NC(C)(C)CC)N(CC1CCCO1)C(=O)CNS(=O)(=O)c1ccc(F)cc1 (stereo unspecified),1.2,2952,29.8*,0.4,-0.5,2.5,-0.1,-4.1,4.1
CCOC(=O)C1CCN(S(=O)(=O)c2ccc(C(C)=O)cc2)CC1,0.7,4392,-1.5,0.3,-0.5,-2.0,/,/,/
Cn1c(=O)c(/C=C/c2ccccc2)nc2ccccc21,48.8*,2731,15.9,4.4,10.4,2.9,39.9*,7.2,20.6
CC(=O)Nc1ccc2nc(-c3cccn3C)[nH]c2c1,-0.8,4059,-20.5,20.8,6.4,?,/,/,/
COc1cc(OC)cc(C(=O)Nc2cccc3ccccc23)c1,-2.4,3968,2.1,6.0,-2.1,-13.5,/,/,/
CC(O)CNC(=S)Nc1ccccc1 (stereo unspecified),-1.0,4294,-2.1,-4.4,1.1,-3.0,/,/,/
Cc1ccc(C(=O)Cn2nc(C)c([N+](=O)[O-])c2C)c(C)c1,-0.3,3153,-1.7,3.4,5.1,1.1,/,/,/
Nc1ccc(-c2nnn(CC(=O)N3CCCCC3)n2)cc1,1.2,3071,46.5*,10.4,1.9,?,-0.9,-2.3,-4.5
CCn1c(SCc2cccc(F)c2)nnc1-c1ccncc1,-1.7,3711,-3.1,-1.5,18.1,20.6,/,/,/
Cc1onc(-c2ccccc2Cl)c1C(=O)O/N=C(\N)c1cccc([N+](=O)[O-])c1,-0.1,3790,-5.8,-7.1,-2.6,-5.5,/,/,/
CCn1c(SCC(=O)c2c[nH]c3ccccc23)nc2cc(S(=O)(=O)N3CCOCC3)ccc21,48.9*,5805,17.5,2.2,0.2,-16.5,15.0,-10.7,10.5
SMILES,BoNT A protease,Autofluor counter,Anthrax LF inh2,GDH-TPI counter,Mtb FBA inh,BoNT-F LC inh,BoNTA LC inh 1,BoNTF LC inh 1,LF protease CP1
COC(CNC(=O)c1ccc2nc(-c3cccs3)c(-c3cccs3)nc2c1)OC,44.5*,8849,25.0,25.9,1.6,26.2,20.8,1.9,8.2
Cc1ccc(NC(=O)C2CC(=O)NC(N3CCCCC3)=N2)cc1Cl (stereo unspecified),-1.8,4048,-13.8,5.0,2.9,-39.9,/,/,/
O=C(O)c1cc(S(=O)(=O)N2CCCCCC2)ccc1Cl,-0.6,8021,-1.4,3.8,4.0,-2.2,/,/,/
CCC(C)Nc1nc(N)c([N+](=O)[O-])c(Nc2cc(OC)ccc2OC)n1 (stereo unspecified),0.5,5546,9.1,22.8,-5.6,-3.7,/,/,/
COc1ccc(NC(=O)CSc2nccn2Cc2ccco2)c(OC)c1,-0.1,5875,-1.4,4.1,-1.7,1.8,/,/,/
CC(NC(=O)c1ccc(CS(=O)(=O)Cc2ccccc2F)o1)c1ccc2c(c1)OCCO2 (stereo unspecified),-0.2,3130,-1.3,-11.8,-0.9,-9.6,/,/,/
CCCCCn1c(=O)c(C(=O)Nc2ncccc2C)c(O)c2ccccc21,-4.6,4119,-1.2,5.6,3.0,38.3*,0.3,-6.6,-3.6
CCCCC(=O)NCc1ccc2c(c1)cc(C)n2C,42.9*,10959,46.7*,16.7,0.0,16.8,1.5,-5.2,-0.7
COc1ccccc1CN1CCNC(=O)C1CC(=O)NCc1c(C)n[nH]c1C (stereo unspecified),6.9,4992,2.7,-1.6,-0.2,41.1*,-0.5,-7.5,-3.5
O=C(Nc1cnc2ccccn2c1=O)c1ccc(F)cc1,0.1,6720,4.8,24.1,-1.9,15.3,/,/,/
CCCCNc1nc(NCc2ccccc2)nc2ccccc12,-0.1,5669,-14.7,/,/,-25.9,/,/,/
Cc1ccc(S(=O)(=O)Oc2ccc(/C=N/NC(=O)c3cccnc3)cc2)cc1,-0.4,2483,0.2,1.3,-3.2,-1.2,/,/,/
Cc1cc(C[n+]2ccsc2N)c2ncccc2c1,1.2,4814,-3.4,8.1,0.2,-6.6,/,/,/
COc1ccc(C(CC(=O)Nc2cc(C)ccn2)N2Cc3ccccc3C2=O)cc1 (stereo unspecified),5.7,3901,5.7,-13.2,-0.5,109.9*,1.0,0.2,-2.2
Cc1nc(C(F)(F)F)c(C(=O)NC(=O)Nc2ccc(OC(F)(F)F)cc2)s1,1.4,7646,-1.8,-6.4,1.9,8.5,/,/,/
CCOC(=O)N1CCN(CC(c2ccccc2)c2ccccc2)CC1,0.1,3245,11.4,2.6,2.5,16.4,/,/,/
Cn1cnc([N+](=O)[O-])c1Sc1nc2ccccc2[nH]1,-0.6,4159,33.8*,10.2,-1.7,4.5,0.5,-3.0,-0.4
